# SW480 rereplic: DNA re-replication induction in SW480 cells; Potency, µM (doses to about 46.1 µM), for inactives: top-dose re-replication activation, usual class: activators; SW480 DNA re-replication, Hoechst DNA content imaging, 48 h; actives 1.8% (n = 340,000); AID 624297; note: % of control where 0% means no effect; nearly all actives have a fitted effect of over 55% in size
#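 Treated cells incubate 48 hr (37 C, 5% CO2), are stained 40 min with Hoechst, and nuclear fluorescence is enumerated; a rise in nuclei with high DNA signal marks re-replication.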
# MCF10A rerep: induces DNA re-replication in MCF 10a normal breast cells; MCF 10A DNA re-replication, Hoechst nuclear intensity, 48 h; Potency, µM (series often up to 46.1 µM), for the others: top-dose activity, positive = re-replication, usual class: activators; actives 2.9% (n = 350,000); AID 624296; note: % of control where 0% means no effect; nearly all actives have a fitted effect of over 50% in size
# HT1080 IDH1KD tx: kills HT-1080 cells with IDH1 knockdown; HT-1080 IDH1 knockdown viability, ATP luminescence, 48 h; Potency, µM (doses to about 46.1 µM), for inactives: top-dose activity, negative = toxicity, hits mostly cytotoxic; actives 2% (n = 360,000);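 note: 0% = DMSO wells and -100% = cell-free medium wells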
#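 Viability of IDH1-knockdown HT-1080 fibrosarcoma cells was assessed by CellTiter-Glo after 48 h at 37 °C with titrated compound; concentration-effect curves were classified by fit quality and response size.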
# KB-V1 cytotox: KB-V1 MDR subline cytotoxicity | KB-V1 MDR cells viability, CellTiter-Glo, 72 h | Potency, µM (top dose mostly 46.1 µM), actives largely listed as cytotoxic | actives 3.4% (n = 400,000) | AID 1347076; note: % is set by controls: 0 for no effect and ±100 for the full control effect; nearly all actives have a fitted effect of over 60% in size
#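 In this primary screen, KB-V1 cells overexpressing P-gp are incubated with library compounds (lowest to highest concentration) for 72 h at 37 degrees C before a luminescent ATP viability read.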
# KB-3-1 tox: kills parental KB-3-1 adenocarcinoma cells. KB-3-1 viability, CellTiter-Glo ATP luminescence, 72 h. Potency, µM (doses to about 46.1 µM), hits mostly cytotoxic. actives 1.4% (n = 400,000); note: % is set by controls: 0 for no effect and ±100 for the full control effect; nearly all actives have a fitted effect of over 60% in size
#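 Parental KB-3-1 adenocarcinoma cells in phenol-red-free DMEM with 10% FBS were pin-treated with compounds at several concentrations, incubated 72 h at 37 °C, and viability read by CellTiter-Glo luminescence; concentration-effect curves were fitted after normalization.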
# HT1080-NT tox: kills 2HG-producing HT-1080-NT fibrosarcoma cells; HT-1080-NT fibrosarcoma viability, CellTiter-Glo ATP luminescence, 48 h; Potency, µM (titrated, usually from 46.1 µM), inactives show at the top dose activity, negative = less viability, most hits filed as cytotoxic; actives 1.6% (n = 360,000);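 note: NT is the 2HG producing partner of a matched IDH1 knockdown line; 0% = DMSO-treated cells and -100% = media-only wells without cells; nearly all actives have a fitted effect of over 55% in size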
#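 Read-out is CellTiter-Glo luminescence after 10 minutes at room temperature, following 48 hours' compound treatment of HT-1080-NT cells (750 cells/well, RPMI, 5% FBS, 37 degrees C).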
# An asterisk follows results filed as active; i = inactive; ? = inconclusive; · = not tested or not shown; ! = not confirmed by another sample; [ ] = dose if it differs, or a comment. Most compounds without a hit are left out; they make up all but 7.9% or so of the library. Calls come from the whole dose curve; as a rule, active = well fitted curve in the direction sought with a large enough effect; inconclusive = small, poorly fitted or top-dose-only effect, or another doubt; inactive = no such curve, though single readings can be large; an effect the other way counts as inactive or inconclusive. Potency is the fitted concentration of half-maximal effect.
SMILES,SW480 rereplic,MCF10A rerep,HT1080 IDH1KD tx,KB-V1 cytotox,KB-3-1 tox,HT1080-NT tox
CN(C)S(=O)(=O)c1cccc(NC(=O)c2cncc(Br)c2)c1,-12%,?,20%,15µM*,i,6%
O=C1C(=O)N(CNc2cccnc2)c2ccccc21,-3%,4%,22%,i,i,15%
COc1ccc(OC)c(NC(=O)CNC(c2ccccc2)c2ccccc2)c1,-10%,-5%,7%,i,i,-4%
COc1cccc(C(=O)CSc2nnc(COc3cccc4cccnc34)o2)c1,5.2µM*,6.5µM*,?,i,i,?
Cc1cccc(-n2c(C)nc3cc(C(=O)NCc4ccc5c(c4)OCO5)ccc32)c1,?,-68%,10%,16µM*,i,7%
COC(=O)c1ccccc1NC(=O)c1ccc(-c2cccc(Cl)c2)o1,-6%,-2%,12%,i,i,24%
CCc1ccccc1NC(=O)Nc1ccc2snnc2c1,·,·,·,i,i,·
Cc1ccc(OCC(=O)Nc2ccccc2C(N)=O)cc1,-2%,8%,12%,i,i,22%
COc1ccc(C)cc1-n1nnnc1SCC(=O)Nc1cc(C)on1,-4%,-10%,-1%,i,i,-1%
CCN1/C(=C/c2ccc3cc(C)cc(C)c3[n+]2CC)Sc2cc(C)ccc21,0%,5.8µM*,?,i,i,7.3µM*
CC1(C)C(=O)N(c2ccccc2)C1c1ccccc1O (stereo not given),?,7.3µM*,?,i,?,?
Cc1ccc(C2(c3ccccc3)NC(=O)N(CC(=O)N3CC(=O)Nc4ccccc43)C2=O)cc1C (stereo not given),-17%,1%,-22%,i,i,0%[9.24 µM]
Oc1cccc(C=Nc2cccc3ccccc23)c1O,18µM*,18µM*,23µM*,i,i,18µM*
O=C(Nc1ncc2c(n1)-c1ccccc1CC2)c1ccc(Cl)cc1,14%,10%,?,9.2µM*,i,-13%
Cc1ccccc1-c1cc(-c2ccccc2O)n[nH]1,?,?,?,18µM*,?,?
COc1cc2c(cc1OC)C(COc1ccc(F)cc1)N(C(=O)C(C)C)CC2 (stereo not given),·,·,·,?,i,·
Cc1cc(C)cc(NS(=O)(=O)c2ccc(NC(=S)NC(=O)c3cccs3)cc2)c1,?,?,?,2.9µM*,23µM*,?
CCn1nc(C)cc1-c1nnc(Sc2ncc([N+](=O)[O-])s2)n1C,28%,12%,21µM*,i,?,10µM*
Cc1cc(C)cc(NS(=O)(=O)c2ccc3[nH]cc(C(=O)NCCc4ccccc4)c(=O)c3c2)c1,·,·,·,?,i,·
CC1CCCC(C)N1C(=O)c1cc2ncc(CCCl)cn2n1 (stereo not given),-9%,-5%,7%,21µM*,i,11%
Cc1ccc(-c2cc(NC=O)c3ncc(-c4cnn(C)c4)n3c2)cc1,·,·,?,5.8µM*,10µM*,?
Cc1ccc(-c2c3c(=O)n(C)c(=O)n(C)c3cn2Cc2ccccn2)cc1,-7%,-2%,0%,i,i,2%
COc1ccccc1CN(Cc1ccco1)c1cnc(S(C)(=O)=O)nc1C(=O)Nc1cc(C)ccc1C,·,·,·,i,i,·
O=C(Nc1cc(S(=O)(=O)N2CCCCC2)ccc1O)c1ccccc1NS(=O)(=O)c1ccc(F)cc1,30%,?,?,i,i,?
Cc1ccc(CNC(=O)c2cc(S(=O)(=O)N3CCCCC3)ccc2N2CCOCC2)cc1,13%,-6%,3%,·,·,0%
SMILES,SW480 rereplic,MCF10A rerep,HT1080 IDH1KD tx,KB-V1 cytotox,KB-3-1 tox,HT1080-NT tox
C=C1NN(CC2CC2)C(=O)N1c1ccc(OCc2ccccc2)cc1,·,·,·,i,i,·
O=C(Nc1ccccc1)c1ccc(S(=O)(=O)N2CCCC2)cc1,-6%,-2%,8%,i,i,-4%
Cc1ccccc1NC(=O)CSc1nc(-c2ccc(F)cc2)nc2c1Cc1ccccc1O2,·,·,·,?,i,·
Cn1nc(C(=O)Nc2cccc(C(=O)NC3CC3)c2)c2ccccc2c1=O,-3%,0%,5%,i,i,4%
C=CCn1c(=N)n(CC(O)COc2ccccc2OC)c2ccccc21 (stereo not given),16%,12%,-19%,i,i,-23%
Cc1cc2cc(C#N)c(N3CCN(S(C)(=O)=O)CC3)nc2cc1C,-2%,-53%,-3%,18µM*,i,2%
CC(=O)Nc1cccc(-c2ccnc3c2CC(C)(C(=O)NCCc2ccccc2)O3)c1 (stereo not given),·,·,?,?,4.1µM*,?
C(=NNc1nnn(Cc2ccccc2)n1)c1ccccc1,·,·,18µM*,16µM*,?,9.2µM*
COc1ccccc1NC(=O)COc1ccc(-c2nn(C)c(=O)c3ccccc23)cc1,0%,15%,-26%,18µM*!,?,-28%
COC(=O)c1ccc(C(C(=O)NC2CCCCC2)N(Cc2ccc(F)cc2)C(=O)Cc2cccs2)cc1 (stereo not given),3%,6%,-29%,3.7µM*,i,-4%
CCCCN(C=O)c1c(CC)nc2ccc(C(=O)N(C)Cc3ccco3)cn12,·,·,11%,i,i,?
Cn1c(=O)c2c(-c3ccccc3)n(C3CCCCC3)cc2n(C)c1=O,-5%,-1%,17%,21µM*,i,6%
CN(C)S(=O)(=O)c1ccc(C(=O)Nc2nc(-c3cc4ccccc4o3)cs2)cc1,7%,4.6µM*,?,i,i,?
CC1(C(=O)NCc2ccccc2)Cc2c(-c3ccc4c(c3)OCO4)ccnc2O1 (stereo not given),·,·,?,2.1µM*,4.6µM*,?
CC(NC(=O)COC(=O)c1cn(-c2ccccc2)nc1-c1cccs1)c1ccccc1 (stereo not given),6%,?,-5%,21µM*,i,0%
CC(=O)Nc1cccc(-c2ccnc3c2CC(C)(C(=O)Nc2ccc(F)c(Cl)c2)O3)c1 (stereo not given),·,·,?,21µM*,?,?
CCn1cc(C(=O)OCC(=O)Nc2cccc(S(=O)(=O)N3CCOCC3)c2)c(=O)c2ccc(C)nc21,-14%,10%,-21%,8.2µM*,i,6%
CCCNC(=O)c1cc(C2CCCCN2C(=O)c2cc(C(C)(C)C)nn2C)on1 (stereo not given),·,·,2%,16µM*,?,0%
